Data: PubChem BioAssay (NCATS)
Results filed as inconclusive are left out. Values without a mark were called inactive. Calls of active or inactive are those of the source. Calls follow the shape of the dose curve; as a rule, active = well fitted inhibition curve with a large enough effect; inconclusive = small, poorly fitted or top-dose-only effect; inactive = no such curve, though single readings can be large or run the other way. Where a SMILES comes first, the peptide text is derived from it. The star is where a group is joined. AFC = O=c1cc(C(F)(F)F)c2ccc(N*)cc2o1

These compounds were tested on Zika virus NS2B-NS3 protease (unlinked complex) (assay: Primary screen GU Rhodamine qHTS for Zika virus inhibitors: Unlinked NS2B-NS3 protease assay (AID 1347159; also: nearly all actives have a fitted effect of over 60% in size)). Details: Recombinant ZIKV NS2B-NS3 protease, Rhodamine110 substrate fluorescence; series mostly up to 107 µM; activity change, negative = inhibition: at the top concentration.
How it was run: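 Buffer 10 mM Tris-HCl pH 8.0, 0.01% Tween 20. Unlinked protease 25 nM; compound preincubation 15 min, RT, protected from light. Substrate Rhod110, 1.5 microM; ~15% conversion in 15 min.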
% is scaled to controls: 0 for no effect and ±100 for the full control effect; potency is read from the fitted curve at half-maximal effect.

SMILES | activity change, negative = inhibition | Potency
O=C(NN1CCCCC1)c1nn(-c2ccc(Cl)cc2Cl)c(-c2ccc(C#Cc3ccc(C(F)(F)F)cc3)s2)c1CNS(=O)(=O)N1CCCC1 | 64.1% | –
O=C(c1ccccn1)c1cnn2c(-c3ccncc3)ccnc12 | 1.27% | –
CC(=O)N[C@@H](CC(C)C)C(=O)N[C@@H](CCC(=O)O)C(=O)N[C@@H](CCC(=O)O)C(=O)N[C@@H](CC(=O)O)C(=O)Nc1ccc2c(C(F)(F)F)cc(=O)oc2c1 (Ac-LEED-{AFC}) | 11.1% | –
Cc1cccc(-c2[nH]c(CNc3ccccc3F)nc2-c2ccc3ncnn3c2)n1 | 39.4% | –
O=C(O)[C@H]1CCCC[C@H]1C(=O)N1CCc2ccccc2[C@H]1CN1C(=O)c2ccccc2C1=O | 5.92% | –
CC1(C)CC[C@]2(C(=O)O)CC[C@]3(C)C(=CCC4[C@@]5(C)CC[C@H](O[C@@H]6O[C@H](C(=O)O)[C@@H](O)[C@H](O)[C@H]6O)C(C)(CO)C5CC[C@]43C)C2C1 (stereo not given in full) | -11.5% [at 32.5 µM] | –
CC(=O)O[C@H](C[C@@H](C)[C@H]1C(=O)[C@H](O)[C@@]2(C)[C@@H]3CCC4C(C)(C)[C@@H](O[C@@H]5OC[C@H](O)[C@H](O)[C@H]5O)CC[C@@]45C[C@@]35CC[C@]12C)[C@@H]1OC1(C)C (stereo not given in full) | -7.25% [at 32.5 µM] | –
C=C[C@](C)(CC/C=C(\C)C(=O)O)O[C@@H]1OC[C@H](O)[C@H](O)[C@H]1O | – | 25.1 µM (active)
CC1=CC[C@]2(C(=O)O[C@@H]3O[C@H](CO[C@@H]4O[C@H](CO)[C@@H](O[C@@H]5O[C@@H](C)[C@H](O)[C@@H](O)[C@H]5O)[C@H](O)[C@H]4O)[C@@H](O)[C@H](O)[C@H]3O)CC[C@]3(C)C(CCC4[C@@]5(C)C[C@@H](O)[C@H](O)[C@@](C)(CO)C5CC[C@]43C)C2C1C (stereo not given in full) | 2.12% [at 32.5 µM] | –
O=C1NCc2nc3ccccc3c(=O)n2C1Cc1c[nH]c2ccccc12 (stereo not given) | 4% | –
CC1OC(O[C@H]2[C@@H](O)C[C@@]3(C)C([C@H](O)C[C@]4(C)C3CC=C3C5CC(C)(C)CC[C@]5(C(=O)OC5OC(CO)C(O)C(O)C5OC5OCC(OC6OCC(OC7OCC(O)C(O)C7O)C(O)C6O)C(OC6OCC(O)(CO)C6O)C5O)CC[C@]34C)[C@]2(C)CO)C(O)C(O)C1O (stereo not given in full) | 27.1% [at 19.1 µM] | –
C[C@]12CCC[C@](C)(C(=O)O)C1CCC13C=C(CO)C(CCC12)C3 (stereo not given in full) | 11.5% | –
C1CCN2CC3C[C@@H](CN4CCCC[C@@H]34)[C@H]2C1 | 11.3% | –
CCOC(=O)Nc1nc2ccccc2[nH]1 | 29.6% | –
CC(=O)N1c2ccccc2C2(O)CC3C(=O)NC(CC(C)C)C(=O)N3C12 (stereo not given) | 8.54% | –
CC(C)=CC/C=C(/C)[C@H]1CC[C@]2(C)[C@@H]1[C@H](O)CC1[C@@]3(C)CC[C@H](O)C(C)(C)[C@@H]3[C@@H](O[C@@H]3O[C@H](CO)[C@@H](O)[C@H](O)[C@H]3O[C@@H]3O[C@@H](C)[C@H](O)[C@@H](O)[C@H]3O)C[C@]12C (stereo not given in full) | -1.99% [at 32.5 µM] | –
C=C(C)C(=O)O[C@H]1C[C@@](C)(OC(C)=O)[C@@]2(O)CC[C@@](C)(O)[C@H](OC(C)=O)[C@@]23OC(=O)C(COC)=C13 | 21% [at 57.1 µM] | –
CCn1c2ccccc2c2cc(CNC)ccc21 | 126% | –
O=C1[C@H](O[C@@H]2O[C@H](CO)[C@@H](O)[C@H](O)[C@H]2O)Oc2ccccc2N1O | 7.76% | –
CC(=O)c1c(C)cc(O[C@@H]2O[C@H](CO)[C@@H](O)[C@H](O)[C@H]2O)cc1O | 38.9% | –
CC(=O)OC1C(O)CC(O[C@@H]2O[C@H](CO)[C@@H](O)[C@H](O)[C@H]2O)C2CCC3C(=O)OC(c4ccoc4)CC3(C)C21 (stereo not given in full) | 15.7% [at 57.1 µM] | –
CC(C)=CCC[C@](C)(O[C@@H]1O[C@H](CO[C@@H]2OC[C@@H](O)[C@H](O)[C@H]2O)[C@@H](O)[C@H](O)[C@H]1O)[C@H]1CC[C@]2(C)[C@@H]1[C@H](O)C[C@@H]1[C@@]3(C)CC[C@H](O[C@@H]4O[C@H](CO)[C@@H](O)[C@H](O)[C@H]4O[C@@H]4O[C@H](CO)[C@@H](O)[C@H](O)[C@H]4O)C(C)(C)[C@@H]3CC[C@]12C | 34.8% [at 57.1 µM] | –
Cc1cc(O)c(C(C)C)cc1O[C@@H]1O[C@H](CO)[C@@H](O)[C@H](O)[C@H]1O | 14.8% | –
Cc1c(CN(C)C(=O)/C=C/c2cnc3c(c2)CCC(=O)N3)oc2ccccc12 | 5.35% | –
COC12CC3C(C(C)C1=CC(=O)O2)C(O)C(OC(C)=O)C1C(C)(C)C(OC(C)=O)CCC31C (stereo not given) | 36.8% [at 57.1 µM] | –
